Source: PubChem BioAssay (NCATS)
Records with an inconclusive call do not appear. Calls of active or inactive are those of the source. Calls come from the whole dose curve; as a rule, active = well fitted activation curve with a large enough effect; inconclusive = small, poorly fitted or top-dose-only effect; inactive = no such curve, though single readings can be large or run the other way.

What follows are molecules tested against Rap guanine nucleotide exchange factor 3 (Homo sapiens) (UniProt O95398) (assay: Confirmatory qHTS for agonist of cAMP-regulated guanine nucleotide exchange factor 3 (EPAC1) (AID 1645881;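 note: EPAC1 catalysed release of BODIPY-GDP from Rap1B seen as fluorescence loss; 100% = effect of cAMP agonist control; nearly all actives have a fitted effect of over 75% in size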)). Settings: EPAC1 Rap1B BODIPY-GDP exchange fluorescence; series mostly up to 154 µM; activation: at the top concentration.
Rap guanine nucleotide exchange factor 3 (Homo sapiens), sequence (O95398 whole entry, looked up): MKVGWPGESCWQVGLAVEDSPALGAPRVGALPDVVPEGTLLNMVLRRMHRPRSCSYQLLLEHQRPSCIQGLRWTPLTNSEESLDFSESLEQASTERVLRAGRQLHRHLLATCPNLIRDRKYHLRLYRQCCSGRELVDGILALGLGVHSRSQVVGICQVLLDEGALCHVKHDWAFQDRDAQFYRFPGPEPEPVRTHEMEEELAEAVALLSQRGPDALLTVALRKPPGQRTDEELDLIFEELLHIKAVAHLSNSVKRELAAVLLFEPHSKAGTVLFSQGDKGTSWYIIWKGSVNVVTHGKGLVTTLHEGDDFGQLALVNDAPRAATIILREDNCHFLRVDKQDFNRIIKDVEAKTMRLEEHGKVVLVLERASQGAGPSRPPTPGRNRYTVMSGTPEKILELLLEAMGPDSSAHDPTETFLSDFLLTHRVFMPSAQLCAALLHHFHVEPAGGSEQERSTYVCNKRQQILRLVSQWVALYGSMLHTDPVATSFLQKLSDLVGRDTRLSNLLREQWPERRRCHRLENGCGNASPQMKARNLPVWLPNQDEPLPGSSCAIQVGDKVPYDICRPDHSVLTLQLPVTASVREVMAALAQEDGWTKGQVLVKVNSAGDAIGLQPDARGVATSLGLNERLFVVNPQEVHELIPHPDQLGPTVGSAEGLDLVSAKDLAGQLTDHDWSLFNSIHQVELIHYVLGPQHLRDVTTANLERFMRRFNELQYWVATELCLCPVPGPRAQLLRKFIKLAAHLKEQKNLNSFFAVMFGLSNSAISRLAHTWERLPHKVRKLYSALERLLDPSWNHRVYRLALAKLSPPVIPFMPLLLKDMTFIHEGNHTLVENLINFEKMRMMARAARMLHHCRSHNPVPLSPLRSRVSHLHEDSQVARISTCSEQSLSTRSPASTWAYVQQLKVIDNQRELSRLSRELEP

SMILES | activation
NS(=O)(=O)c1ccc2c(c1)C1C=CCC1C(C1CC=CCC1)N2 (stereo not given) | 12% (inactive)
COC(=O)c1ccc2nc(-c3ccc(F)cc3)c(Cc3ccc(C)cc3)n2c1 | 0.544% (inactive)
COc1ccccc1NC(=O)c1ccccc1NS(=O)(=O)c1cccs1 | 7.86% (inactive)
CCOC(=O)c1cc2c(=O)n3ccccc3nc2n(Cc2ccco2)c1=NC(=O)c1c(F)cccc1Cl | 29.1% (inactive)
CCCC(=O)OC1CC(C)N(C(=O)c2ccccc2)c2ccc(C)cc21 (stereo not given) | 10.7% (inactive)
COc1ccc(OC)c(NC(=O)C2(C)CCN2CCc2ccccc2)c1 (stereo not given) | 25.6% (inactive)
O=C1Cc2ccccc2C(=O)N1CCc1ccccc1 | 9.71% (inactive)
O=C(CCCn1c(SCC(=O)c2ccc(O)c(O)c2)nc2ccccc2c1=O)NCC1CCCO1 (stereo not given) | 8.35% (inactive)
CCc1nc2c(OCc3ccc(C(F)(F)F)cc3)cccn2c1N(C)C(=O)C(C)C | -1.8% (inactive)
CCOC(=O)c1ccc2ncc(C(=O)OCC)c(Nc3ccc(C)c(Br)c3)c2c1 | 8.14% (inactive)
O=C(Nc1cccc(F)c1)c1ccc(-c2cccnc2)c2ccoc12 | 8.03% (inactive)
CCc1ccc(/C=C2\SC(=S)N(CCCC(=O)Nc3ccccc3C(=O)O)C2=O)cc1 | -3.12% (inactive)
Cc1cc(/C=C2\SC(=S)NC2=O)c(C)n1-c1cccc(O)c1 | 5.93% (inactive)
CC(C)=CCC[C@H](C)C[C@@H]1Cc2[nH][nH]c(=O)c2[C@@H](c2ccc(F)cc2)O1 | -9.12% (inactive)
CCOc1cc(CNc2ccc(O)cc2)cc(Cl)c1OCc1ccccc1 | 13.4% (inactive)
O=C(COc1ccccc1-c1ccccc1)NCc1ccco1 | 11.5% (inactive)
COc1ccc(/C=C2\C(=O)NC(=S)N2C(=O)c2ccc(F)cc2)cc1 | -24% (inactive)
O=S(=O)(Nc1cc(Sc2ncn[nH]2)c(O)c2ccccc12)c1ccccc1 | 22.7% (inactive)
CCc1ccc(C(c2ccccc2)c2c(C)[nH]c3ccccc23)s1 (stereo not given) | 11.9% (inactive)
O=S(=O)(Nc1ccc(Cl)cc1NS(=O)(=O)c1ccccc1)c1ccccc1 | 7.19% (inactive)

SMILES | activation
Cc1cccc(-c2nc3c(cnn3-c3ccccc3)c(=O)n2-c2cccc(Cl)c2)c1 | 5.92% (inactive)
CCN(CCCNC(=O)c1cc2cc3ccc(OC)cc3nc2s1)c1cccc(C)c1 | 3.69% (inactive)
O=C(NCc1ccccc1)C(c1ccccc1)n1c(=O)c(-c2ccco2)nc2ccccc21 (stereo not given) | 0.384% (inactive)
CN(CC(=O)Nc1ccc(Cl)c(C(F)(F)F)c1)CC(=O)NC1CCCCC1 | 3.04% (inactive)
O=C(CSc1nc2ccc(Cl)cc2[nH]1)N1CCN(C(=O)c2ccco2)CC1 | 6.45% (inactive)
CCOC(=O)c1ccc(NC(=O)CC2Nc3cccc4cccc(c34)NC2=O)cc1 (stereo not given) | 11.3% (inactive)
C=CCn1c(=NC(=O)c2sc3ccccc3c2Cl)sc2cc(S(N)(=O)=O)ccc21 | -3% (inactive)
C/C(=N\Nc1ccc([N+](=O)[O-])cc1)c1ccc(O)cc1 | 13.3% (inactive)
CN(CC(=O)Nc1cccc(F)c1)C(=O)c1cccc(S(=O)(=O)N2CC3(C)CC2CC(C)(C)C3)c1 (stereo not given) | -22.5% (inactive)
O=C(NCc1ccc2c(c1)CCN2C(=O)c1ccccc1)Nc1cccc(C(F)(F)F)c1 | -15.9% (inactive)
Cc1ccc(N=C2NC(=O)/C(=C/C=C/c3ccco3)S2)cc1 | 10.7% (inactive)
Cc1noc(C)c1COc1ccccc1C(=O)NC(C)c1ccc(Cl)cc1 (stereo not given) | 15.6% (inactive)
CC1(Cc2ccccc2Cl)C(=O)Nc2c(Cl)cccc21 (stereo not given) | 15.4% (inactive)
CC(=O)N1CCC[C@H]1C(=O)NCC1Cc2cc(-c3cccc(OC(F)(F)F)c3)ccc2O1 (stereo not given in full) | -5.61% (inactive)
O=C(CSc1ccc2ccccc2c1)Nc1ccc(S(=O)(=O)Nc2nccs2)cc1 | 12.6% (inactive)
C#Cc1ccc([C@@H]2C=C(C(=O)OCC=C)O[C@H](OCc3ccc(CO)cc3)C2)cc1 | 8.21% (inactive)
O=C(CSc1nc(-c2ccccc2)nc2c1Cc1ccccc1O2)Nc1ccc(C(=O)O)cc1 | 13.7% (inactive)
Cc1ccc(C2c3c(-c4cc(C)ccc4O)n[nH]c3C(=O)N2Cc2ccco2)cc1 (stereo not given) | -22.2% (inactive)
O=C1/C(=C/c2cccs2)COc2ccccc21 | 22.5% (inactive)
COc1ccccc1-c1oc2ccccc2c1C#CC(C)(C)O | 17.2% (inactive)

These molecules were tested against Rap guanine nucleotide exchange factor 4 (Homo sapiens) (UniProt Q8WZA2) (assay: Confirmatory qHTS for agonist of cAMP-regulated guanine nucleotide exchange factor 4 (EPAC2) (AID 1645884;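 note: nucleotide exchange releases bodipy-GDP from Rap1 and this lowers its fluorescence; % is set by controls: 0 for no effect and ±100 for the full control effect; nearly all actives have a fitted effect of over 65% in size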)). Settings: EPAC2 GEF activity, Rap1B-BODIPY-GDP fluorescence; series mostly up to 154 µM; activation: at the top concentration.
Rap guanine nucleotide exchange factor 4 (Homo sapiens), sequence (Q8WZA2 whole entry, looked up): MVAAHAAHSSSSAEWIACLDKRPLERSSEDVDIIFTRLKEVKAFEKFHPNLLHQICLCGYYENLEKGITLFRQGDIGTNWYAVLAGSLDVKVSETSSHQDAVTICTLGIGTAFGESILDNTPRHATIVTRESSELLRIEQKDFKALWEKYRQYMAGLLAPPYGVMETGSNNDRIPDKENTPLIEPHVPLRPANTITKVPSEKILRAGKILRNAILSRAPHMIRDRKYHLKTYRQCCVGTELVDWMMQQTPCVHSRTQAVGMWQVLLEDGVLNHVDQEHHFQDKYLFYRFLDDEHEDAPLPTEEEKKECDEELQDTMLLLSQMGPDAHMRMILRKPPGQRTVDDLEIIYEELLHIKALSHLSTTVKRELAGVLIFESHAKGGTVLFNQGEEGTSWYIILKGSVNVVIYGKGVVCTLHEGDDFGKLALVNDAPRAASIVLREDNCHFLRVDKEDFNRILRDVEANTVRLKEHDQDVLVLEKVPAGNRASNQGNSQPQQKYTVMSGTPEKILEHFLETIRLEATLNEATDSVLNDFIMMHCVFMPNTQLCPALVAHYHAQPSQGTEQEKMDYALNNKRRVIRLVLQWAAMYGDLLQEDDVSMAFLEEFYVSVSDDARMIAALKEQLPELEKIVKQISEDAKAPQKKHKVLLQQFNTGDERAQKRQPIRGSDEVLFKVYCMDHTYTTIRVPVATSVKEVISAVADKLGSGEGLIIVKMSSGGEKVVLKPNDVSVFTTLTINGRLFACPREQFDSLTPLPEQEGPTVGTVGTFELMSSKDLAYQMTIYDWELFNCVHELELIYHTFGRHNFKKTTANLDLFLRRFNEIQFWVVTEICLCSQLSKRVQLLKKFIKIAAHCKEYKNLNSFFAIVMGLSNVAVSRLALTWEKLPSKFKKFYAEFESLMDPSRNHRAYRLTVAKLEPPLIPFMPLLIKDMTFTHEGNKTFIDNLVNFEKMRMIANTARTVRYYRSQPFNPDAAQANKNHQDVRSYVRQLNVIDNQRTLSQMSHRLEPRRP

SMILES | activation
NS(=O)(=O)c1ccc2c(c1)C1C=CCC1C(C1CC=CCC1)N2 (stereo not given) | 6.51% [at 17.1 µM, percent relative to cAMP agonist control] (inactive)
COC(=O)c1ccc2nc(-c3ccc(F)cc3)c(Cc3ccc(C)cc3)n2c1 | 1.87% [at 17.1 µM, percent relative to cAMP agonist control] (inactive)
COc1ccccc1NC(=O)c1ccccc1NS(=O)(=O)c1cccs1 | -3.25% (inactive)
CCOC(=O)c1cc2c(=O)n3ccccc3nc2n(Cc2ccco2)c1=NC(=O)c1c(F)cccc1Cl | 18.8% [at 83.8 µM, percent relative to cAMP agonist control] (inactive)
CCCC(=O)OC1CC(C)N(C(=O)c2ccccc2)c2ccc(C)cc21 (stereo not given) | -2.84% [at 17.1 µM, percent relative to cAMP agonist control] (inactive)
COc1ccc(OC)c(NC(=O)C2(C)CCN2CCc2ccccc2)c1 (stereo not given) | 14.3% (inactive)
O=C1Cc2ccccc2C(=O)N1CCc1ccccc1 | 4.09% (inactive)
O=C(CCCn1c(SCC(=O)c2ccc(O)c(O)c2)nc2ccccc2c1=O)NCC1CCCO1 (stereo not given) | 0% (inactive)
CCc1nc2c(OCc3ccc(C(F)(F)F)cc3)cccn2c1N(C)C(=O)C(C)C | -0.706% [at 17.1 µM, percent relative to cAMP agonist control] (inactive)
CCOC(=O)c1ccc2ncc(C(=O)OCC)c(Nc3ccc(C)c(Br)c3)c2c1 | -0.487% [at 83.8 µM, percent relative to cAMP agonist control] (inactive)
O=C(Nc1cccc(F)c1)c1ccc(-c2cccnc2)c2ccoc12 | 1.91% (inactive)
CCc1ccc(/C=C2\SC(=S)N(CCCC(=O)Nc3ccccc3C(=O)O)C2=O)cc1 | 7.93% [at 17.1 µM, percent relative to cAMP agonist control] (inactive)
Cc1cc(/C=C2\SC(=S)NC2=O)c(C)n1-c1cccc(O)c1 | 12.1% (inactive)
CC(C)=CCC[C@H](C)C[C@@H]1Cc2[nH][nH]c(=O)c2[C@@H](c2ccc(F)cc2)O1 | 5.46% [at 17.1 µM, percent relative to cAMP agonist control] (inactive)
CCOc1cc(CNc2ccc(O)cc2)cc(Cl)c1OCc1ccccc1 | -6.57% [at 83.8 µM, percent relative to cAMP agonist control] (inactive)
O=C(COc1ccccc1-c1ccccc1)NCc1ccco1 | 8.21% [at 83.8 µM, percent relative to cAMP agonist control] (inactive)
COc1ccc(/C=C2\C(=O)NC(=S)N2C(=O)c2ccc(F)cc2)cc1 | 18.5% (inactive)
O=S(=O)(Nc1cc(Sc2ncn[nH]2)c(O)c2ccccc12)c1ccccc1 | 4.4% [at 17.1 µM, percent relative to cAMP agonist control] (inactive)
CCc1ccc(C(c2ccccc2)c2c(C)[nH]c3ccccc23)s1 (stereo not given) | 2.23% [at 83.8 µM, percent relative to cAMP agonist control] (inactive)
O=S(=O)(Nc1ccc(Cl)cc1NS(=O)(=O)c1ccccc1)c1ccccc1 | 1.88% [at 17.1 µM, percent relative to cAMP agonist control] (inactive)

SMILES | activation
Cc1cccc(-c2nc3c(cnn3-c3ccccc3)c(=O)n2-c2cccc(Cl)c2)c1 | 9.69% [at 83.8 µM, percent relative to cAMP agonist control] (inactive)
CCN(CCCNC(=O)c1cc2cc3ccc(OC)cc3nc2s1)c1cccc(C)c1 | 6.5% [at 83.8 µM, percent relative to cAMP agonist control] (inactive)
O=C(NCc1ccccc1)C(c1ccccc1)n1c(=O)c(-c2ccco2)nc2ccccc21 (stereo not given) | 3.56% [at 17.1 µM, percent relative to cAMP agonist control] (inactive)
CN(CC(=O)Nc1ccc(Cl)c(C(F)(F)F)c1)CC(=O)NC1CCCCC1 | 2.72% (inactive)
O=C(CSc1nc2ccc(Cl)cc2[nH]1)N1CCN(C(=O)c2ccco2)CC1 | -2.49% (inactive)
CCOC(=O)c1ccc(NC(=O)CC2Nc3cccc4cccc(c34)NC2=O)cc1 (stereo not given) | 9.12% [at 83.8 µM, percent relative to cAMP agonist control] (inactive)
C=CCn1c(=NC(=O)c2sc3ccccc3c2Cl)sc2cc(S(N)(=O)=O)ccc21 | -6.52% (inactive)
C/C(=N\Nc1ccc([N+](=O)[O-])cc1)c1ccc(O)cc1 | 8.19% (inactive)
CN(CC(=O)Nc1cccc(F)c1)C(=O)c1cccc(S(=O)(=O)N2CC3(C)CC2CC(C)(C)C3)c1 (stereo not given) | 8% [at 17.1 µM, percent relative to cAMP agonist control] (inactive)
O=C(NCc1ccc2c(c1)CCN2C(=O)c1ccccc1)Nc1cccc(C(F)(F)F)c1 | 5.63% [at 83.8 µM, percent relative to cAMP agonist control] (inactive)
Cc1ccc(N=C2NC(=O)/C(=C/C=C/c3ccco3)S2)cc1 | 4.55% (inactive)
Cc1noc(C)c1COc1ccccc1C(=O)NC(C)c1ccc(Cl)cc1 (stereo not given) | 5.32% (inactive)
CC1(Cc2ccccc2Cl)C(=O)Nc2c(Cl)cccc21 (stereo not given) | 10% [at 17.1 µM, percent relative to cAMP agonist control] (inactive)
CC(=O)N1CCC[C@H]1C(=O)NCC1Cc2cc(-c3cccc(OC(F)(F)F)c3)ccc2O1 (stereo not given in full) | -16.1% (inactive)
O=C(CSc1ccc2ccccc2c1)Nc1ccc(S(=O)(=O)Nc2nccs2)cc1 | 0.22% [at 17.1 µM, percent relative to cAMP agonist control] (inactive)
C#Cc1ccc([C@@H]2C=C(C(=O)OCC=C)O[C@H](OCc3ccc(CO)cc3)C2)cc1 | -0.524% [at 17.1 µM, percent relative to cAMP agonist control] (inactive)
O=C(CSc1nc(-c2ccccc2)nc2c1Cc1ccccc1O2)Nc1ccc(C(=O)O)cc1 | 9.63% (inactive)
Cc1ccc(C2c3c(-c4cc(C)ccc4O)n[nH]c3C(=O)N2Cc2ccco2)cc1 (stereo not given) | -9.51% [at 83.8 µM, percent relative to cAMP agonist control] (inactive)
O=C1/C(=C/c2cccs2)COc2ccccc21 | 1.85% [at 17.1 µM, percent relative to cAMP agonist control] (inactive)
COc1ccccc1-c1oc2ccccc2c1C#CC(C)(C)O | 2.76% (inactive)
